Experimental findings from PubChem BioAssay (NCI) are described below.

Each structure is given as a SMILES string. The panel holds about 83,000 compounds, 20% with a hit somewhere; the sample as a whole holds those more often.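 Assay: single dose, 48 h. Readout: percent growth (0 = no net growth; negative = cell death). Active: <10.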 Values without a mark were called inactive. The source made the active and inactive calls.

The first assay has as its system A498 renal. In words: NCI-60 one-dose screen, 48 h (100 = growth as untreated, 0 = no growth, -100 = all killed). The settings on record: 10 µM unless noted.
Take `COc1cnc2c(c1)C(=O)c1c-2n(CCCn2ccnc2)c(=O)c2cc(F)ccc12`: the growth was -84.4% (active).

As to `C[C@]12CCC(=O)C=C1CCC1C2[C@@H](O)C[C@@]2(C)C1CC[C@]2(O)C(=O)COC(=O)CCC(=O)O` (stereo partly drawn), the growth was 118%.

As for `CCOC(=O)/C=C1/SC(=Nc2ccc(C#N)cc2)N(Cc2ccco2)C1=O`, the growth is 87%.

Take `C[C@H](C(=O)N[C@@H](Cc1ccc(-c2ccccc2)cc1)C(=O)NC1CC(C)(C)NC(C)(C)C1)c1ccc(-c2ccccc2)c(F)c1`: the growth is -4.66% (active).

For the compound `Nc1ccccc1C#Cc1ccccc1C#Cc1ccc(OCCCCCCOc2ccc(C#Cc3ccccc3C#Cc3ccccc3N)cc2)cc1`, the growth is 116%.

For the compound `CCSc1nc(-c2ccco2)n2nc(-c3ccco3)cc2n1`, the growth was 91.7%.

As for `CN(C)c1ccc(-c2nc3ncc(Br)cc3o2)cc1`, the growth is 79.8%.

As for `CN1CCN(c2nc3scc(-c4ccccc4)c3c(=O)[nH]2)CC1`, the growth is 91%.

Take `N#CC(C#N)C(C#N)C#N`: the growth was 99%.

Take `CCOC(=O)c1sc(NC(=O)COc2cccc(/C=C3\CCc4cc(OC)ccc4C3=O)c2)nc1C`: the growth is 85.8%.

Take `CCN1CC2=C(Nc3nc(SC)[nH]c(=O)c3C2c2cc(OC)c(OC)c(OC)c2)/C(=C/c2cc(OC)c(OC)c(OC)c2)C1` (stereo not drawn): the growth is 104%.

As for `CCOC(=O)CCC(=O)O[C@H]1[C@H](O[C@@H]2[C@@H](C)[C@H](O[C@H]3C[C@@](C)(OC)[C@@H](O)[C@H](C)O3)[C@@H](C)C(=O)O[C@H](CC)[C@@](C)(O)[C@H](O)[C@@H](C)C(=O)[C@H](C)C[C@@]2(C)O)O[C@H](C)C[C@@H]1N(C)C`, the growth is 120%.

Take `CNCCCn1c2c(c3ccc(F)cc3c1=O)C(=O)c1cc(OC)cnc1-2`: the growth is -87.6% (active).

`NC(=NCCCCCCN=C(N)/N=C(\N)Nc1ccc(Cl)cc1)/N=C(\N)Nc1ccc(Cl)cc1`: the growth was 11.1%.

As for `O=C1CSC(c2ccccc2Cl)N1c1nnc(Cn2nnc3ccccc32)o1` (stereo not drawn), the growth is 50.2%.

Consider `O=C(O)CCC(=O)OC[C@@H](NC(=O)C(Cl)Cl)[C@H](O)c1ccc([N+](=O)[O-])cc1`, for which the growth is 117%.

As for `COc1ccc(-c2cc(-c3nnc(SCC(=O)Nc4ccc(C(C)=O)cc4)n3-c3ccccc3)c3ccccc3n2)cc1OC`, the growth is 114%.

On to `C[C@H](C(=O)N[C@@H](Cc1ccc(-c2ccccc2)cc1)C(=O)NC1CC(C)(C)N(C)C(C)(C)C1)c1ccc(-c2ccccc2)c(F)c1`, for which the growth was -18.2% (active).

Take `CSc1nc(Nc2ccc(S(=O)(=O)Nc3ccon3)cc2)c(C#N)c(-c2ccc(Cl)cc2)n1`: the growth is 93.3%.

Consider `COC(=O)C1(NC(=O)CNC(=O)OCc2ccccc2)CCCC1`, for which the growth was 96.9%.

In the case of `Cc1cc(C)nc(NS(=O)(=O)c2ccc(Nc3nc4nc(SCc5ccccc5)nc(-c5ccc(O)cc5)c4c(=O)[nH]3)cc2)n1`, the growth is 90.7%.

For `NS(=O)(=O)c1cc2c(cc1Cl)NC=NS2(=O)=O`, the growth is 110%.

With `C[C@@H]1C[C@@H]([C@@H](CC2CC(=O)NC(=O)C2)OC(=O)CC(=O)c2ccccc2)C(=O)[C@@H](C)C1`, the growth is 16.7%.

With `OCc1n(Cc2ccc3ccccc3c2)cc[n+]1Cc1ccc2ccccc2c1`, the growth is 72.7%.

For `COc1cnc2c(c1)C(=O)c1c-2n(CCCNC2=NCCS2)c(=O)c2cc(F)ccc12`, the growth is -52.4% (active).

In the case of `Cc1onc(-c2ccccc2Cl)c1C(=O)N[C@@H]1C(=O)N2[C@@H]1SC(C)(C)[C@@H]2C(=O)O`, the growth is 114%.

Regarding `C[C@H]1O[C@@H](O[C@H]2[C@@H](O)C[C@H](O[C@H]3[C@@H](O)C[C@H](O[C@H]4CC[C@]5(C)C6C[C@@H](O)[C@]7(C)[C@@H](C8=CC(=O)OC8)CC[C@]7(O)C6CC[C@@H]5C4)O[C@@H]3C)O[C@@H]2C)C[C@H](O)[C@@H]1O` (stereo partly drawn), the growth was -33% (active).

For `O=C1NCCc2c1noc2-c1ccccc1`, the growth was 105%.

Take `Cc1n(Cc2ccc3ccccc3c2)c2ccccc2[n+]1Cc1ccc2ccccc2c1`: the growth is -11.5% (active).

For a further assay, the system named is CCRF-CEM leukemia. The description is as above. As to conditions: 10 µM unless noted.
For the compound `COc1ccc2c(c1)C(=Nc1cc(OC)c(OC)c(OC)c1)C(=O)N2`, the growth was 81.1%.

In the case of `COc1cnc2c(c1)C(=O)c1c-2n(CCCn2ccnc2)c(=O)c2cc(F)ccc12`, the growth was -0.897% (active).

Regarding `C[C@]12CCC(=O)C=C1CCC1C2[C@@H](O)C[C@@]2(C)C1CC[C@]2(O)C(=O)COC(=O)CCC(=O)O` (stereo partly drawn), the growth was 64.9%.

For `C[C@@H]1[C@H]2[C@H](C=C3[C@@H]4CC[C@H]5Cc6nc7c(nc6C[C@]5(C)[C@H]4C[C@@H](O)[C@@]32C)C[C@@H]2CC[C@H]3C4=C[C@@H]5O[C@@]6(CC[C@](C)(CO)O6)[C@@H](C)[C@@]5(O)[C@@]4(C)[C@H](O)C[C@@H]3[C@@]2(C)C7)O[C@]12CCC(C)(C)O2`, the growth was 2.79% (active).

On to `CCOC(=O)/C=C1/SC(=Nc2ccc(C#N)cc2)N(Cc2ccco2)C1=O`, for which the growth was 0.581% (active).

As to `C[C@H](C(=O)N[C@@H](Cc1ccc(-c2ccccc2)cc1)C(=O)NC1CC(C)(C)NC(C)(C)C1)c1ccc(-c2ccccc2)c(F)c1`, the growth was -20.9% (active).

On to `Nc1ccccc1C#Cc1ccccc1C#Cc1ccc(OCCCCCCOc2ccc(C#Cc3ccccc3C#Cc3ccccc3N)cc2)cc1`, for which the growth was -59.7% (active).

Turning to `CCSc1nc(-c2ccco2)n2nc(-c3ccco3)cc2n1`, the growth is 86.7%.

Take `CN(C)c1ccc(-c2nc3ncc(Br)cc3o2)cc1`: the growth was 77.1%.

With `CN1CCN(c2nc3scc(-c4ccccc4)c3c(=O)[nH]2)CC1`, the growth is 103%.

For `CC(=O)OC1Oc2cc(C)c(C)cc2-c2oc(=O)c(-c3ccccc3)cc21` (stereo not drawn), the growth was -37.8% (active).

In the case of `N#CC(C#N)C(C#N)C#N`, the growth was 105%.

On to `CCOC(=O)c1sc(NC(=O)COc2cccc(/C=C3\CCc4cc(OC)ccc4C3=O)c2)nc1C`, for which the growth is -17.2% (active).

As to `COc1cnc2c(c1)C(=O)c1c-2n(CCCN2CCOCC2)c(=O)c2cc(F)ccc12`, the growth is 1.77% (active).

As to `CCN1CC2=C(Nc3nc(SC)[nH]c(=O)c3C2c2cc(OC)c(OC)c(OC)c2)/C(=C/c2cc(OC)c(OC)c(OC)c2)C1` (stereo not drawn), the growth was 84.7%.

Take `CCOC(=O)CCC(=O)O[C@H]1[C@H](O[C@@H]2[C@@H](C)[C@H](O[C@H]3C[C@@](C)(OC)[C@@H](O)[C@H](C)O3)[C@@H](C)C(=O)O[C@H](CC)[C@@](C)(O)[C@H](O)[C@@H](C)C(=O)[C@H](C)C[C@@]2(C)O)O[C@H](C)C[C@@H]1N(C)C`: the growth was 91.4%.

Regarding `CNCCCn1c2c(c3ccc(F)cc3c1=O)C(=O)c1cc(OC)cnc1-2`, the growth was 1.24% (active).

Regarding `NC(=NCCCCCCN=C(N)/N=C(\N)Nc1ccc(Cl)cc1)/N=C(\N)Nc1ccc(Cl)cc1`, the growth is 12.5%.

As to `O=C1CSC(c2ccccc2Cl)N1c1nnc(Cn2nnc3ccccc32)o1` (stereo not drawn), the growth is 85.6%.

With `O=C(O)CCC(=O)OC[C@@H](NC(=O)C(Cl)Cl)[C@H](O)c1ccc([N+](=O)[O-])cc1`, the growth is 89.7%.

As to `COc1ccc(-c2cc(-c3nnc(SCC(=O)Nc4ccc(C(C)=O)cc4)n3-c3ccccc3)c3ccccc3n2)cc1OC`, the growth is 104%.

On to `C[C@H](C(=O)N[C@@H](Cc1ccc(-c2ccccc2)cc1)C(=O)NC1CC(C)(C)N(C)C(C)(C)C1)c1ccc(-c2ccccc2)c(F)c1`, for which the growth was -45.9% (active).

As to `O=C(O)C1C(c2ccccc2)c2ccccc2C(O)C1CO` (stereo not drawn), the growth is 92.9%.

Regarding `CSc1nc(Nc2ccc(S(=O)(=O)Nc3ccon3)cc2)c(C#N)c(-c2ccc(Cl)cc2)n1`, the growth was 6.79% (active).

With `Cc1cc(C)c(C(=O)c2cccs2)c(C)c1`, the growth is 97.9%.

As for `COC(=O)C1(NC(=O)CNC(=O)OCc2ccccc2)CCCC1`, the growth was 101%.

In the case of `Cc1cc(C)nc(NS(=O)(=O)c2ccc(Nc3nc4nc(SCc5ccccc5)nc(-c5ccc(O)cc5)c4c(=O)[nH]3)cc2)n1`, the growth was 71.2%.

Consider `Nc1ccc(N=Nc2ccccc2)cc1[N+](=O)[O-]`, for which the growth is 97.7%.

As for `NS(=O)(=O)c1cc2c(cc1Cl)NC=NS2(=O)=O`, the growth was 97.6%.

Regarding `CCOC(=O)C1=CCC(n2cc(C)c(=O)[nH]c2=O)O1` (stereo not drawn), the growth was 98.8%.

Turning to `C[C@@H]1C[C@@H]([C@@H](CC2CC(=O)NC(=O)C2)OC(=O)CC(=O)c2ccccc2)C(=O)[C@@H](C)C1`, the growth was 15.4%.

For `OCc1n(Cc2ccc3ccccc3c2)cc[n+]1Cc1ccc2ccccc2c1`, the growth was 34.2%.

With `COc1cnc2c(c1)C(=O)c1c-2n(CCCNC2=NCCS2)c(=O)c2cc(F)ccc12`, the growth is 0.88% (active).

With `Cc1onc(-c2ccccc2Cl)c1C(=O)N[C@@H]1C(=O)N2[C@@H]1SC(C)(C)[C@@H]2C(=O)O`, the growth is 96.6%.

Consider `C[C@H]1O[C@@H](O[C@H]2[C@@H](O)C[C@H](O[C@H]3[C@@H](O)C[C@H](O[C@H]4CC[C@]5(C)C6C[C@@H](O)[C@]7(C)[C@@H](C8=CC(=O)OC8)CC[C@]7(O)C6CC[C@@H]5C4)O[C@@H]3C)O[C@@H]2C)C[C@H](O)[C@@H]1O` (stereo partly drawn), for which the growth was -56.6% (active).

Consider `CC1CN(/N=C/c2ccc([N+](=O)[O-])o2)C(=N)O1` (stereo not drawn), for which the growth is 112%.

`O=C1NCCc2c1noc2-c1ccccc1`: the growth was 109%.

As to `CC(=O)c1ccccc1NC(=O)C(C)(c1ccccc1)c1ccccc1`, the growth was 77.4%.

On to `Cc1n(Cc2ccc3ccccc3c2)c2ccccc2[n+]1Cc1ccc2ccccc2c1`, for which the growth is -45.1% (active).
